Screening results from PubChem BioAssay.
Most compounds without a hit are left out; they make up all but 11% or so of the library.
BAZ2B block = blocks human BAZ2B | Q9UIF8 | AlphaScreen BAZ2B-H3K14Ac peptide displacement | Potency, µM (top dose mostly 114 µM), for the others: top-dose activity change, negative = inhibition, most hits filed as inhibitors | hit rate 4.4% among 360,000 | AID 504333; also: potency is read from the fitted curve at half-maximal effect; % is scaled to controls: 0 for no effect and ±100 for the full control effect; nearly all actives have a fitted effect of over 60% in size
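AlphaScreen displacement of biotin-H3(5-23)K14Ac peptide (50 nM final) from BAZ2B (50 nM final) in PBS pH 7.4, 0.01% Tween-20; complex preformed 30 min RT, then compounds (top 110 uM) 30 min RT, beads 20 min dark.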
JMJD2A Tudor inh = blocks the human JMJD2A Tudor domain; O75164; AlphaScreen JMJD2A-Tudor / H3K4me3 peptide binding; Potency, µM (doses to about 114 µM), inactives show top-dose activity change, negative = inhibition, actives largely listed as inhibitors; hit rate 4.4% among 390,000; AID 504339; also: potency is read from the fitted curve at half-maximal effect; % is scaled to controls: 0 for no effect and ±100 for the full control effect; nearly all actives have a fitted effect of over 50% in size
PI5P4Ka inh = blocks human PI5P4K alpha kinase activity; P48426; PI5P4Kalpha enzyme, ADP-Glo luminescence, 60 min; hits give low values; hit rate 1.2% among 330,000; max response, %; AID 652105; active = max response of -50% or lower; inconclusive = between -30% and -50%; inactive = -30% or higher; also: value at the top dose of about 77 µM; % is scaled to controls: 0 for no effect and ±100 for the full control effect
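ADP-Glo luminescence end-point read after a 60 min room-temperature kinase reaction of PI5P4Kalpha plus substrate, initiated with ATP at 5 microM final. Buffer: 0.038 M HEPES pH 7.4, EGTA, 0.1% CHAPS, 5% DMSO.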
G9a block = G9a (human) methyltransferase inhibition; Q96KQ7; G9a H3K9 monomethylation, AlphaScreen, 2 h; Potency, µM (doses to about 102 µM), inactives show at the highest dose activity, negative = inhibition, usual class: inhibitors; hit rate 8.8% among 350,000; AID 504332; also: potency is read from the fitted curve at half-maximal effect; % is scaled to controls: 0 for no effect and ±100 for the full control effect; nearly all actives have a fitted effect of over 75% in size
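Chemiluminescent proximity detection of H3K9 monomethylation, read after 10 min bead incubation in the dark. Reaction: 20 nM G9a, 500 nM biotin-H3K9 peptide, 20 uM SAM cofactor, 2 h, room temperature, following 15 min enzyme-compound preincubation.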
L3MBTL1 inh = inhibitors of human L3MBTL1. hit rate 0.66% among 230,000. Q9Y468. AID 485360. Potency, µM (titrated, usually from 57.1 µM), for inactives: at the highest dose activity, negative = inhibition, hits mostly inhibitors. AlphaScreen L3MBTL1–H3K9me1 peptide binding; also: potency is read from the fitted curve at half-maximal effect; % is scaled to controls: 0 for no effect and ±100 for the full control effect; nearly all actives have a fitted effect of over 60% in size
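Read-out is AlphaScreen signal from streptavidin donor and nickel chelate acceptor beads (10 ug/mL final each) bridging L3MBTL1 (50 nM) and biotinylated K9-monomethylated H3(1-15) peptide (75 nM), after 30 min compound exposure at room temperature.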
HP1b binding inh = blocks HP1-beta chromodomain binding to methylated histone tails. P83916. hit rate 0.56% among 390,000. AlphaScreen HP1-beta / biotin-H3K9me3 peptide binding. Potency, µM (doses to about 114 µM), for inactives: at the highest dose activity change, negative = inhibition, actives largely listed as inhibitors; also: potency is read from the fitted curve at half-maximal effect; nearly all actives have a fitted effect of over 70% in size
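HP1-beta protein (50 nM final) preincubated 30 min at room temperature with biotinylated H3(1-18)K9me3 peptide (50 nM) in PBS pH 7.4, 0.01% Tween-20, then compound added for 30 min. AlphaScreen streptavidin donor/nickel chelate acceptor beads (10 ug/mL final), 30 min dark, luminescence read.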
Active calls of the source: *; [ ] = another dose, or the depositor's remark. Unless noted, calls follow the shape of the dose curve; as a rule, active = well fitted inhibition curve with a large enough effect; inconclusive = small, poorly fitted or top-dose-only effect; inactive = no such curve, though single readings can be large or run the other way.

How did O=C(CN1CCN(c2nc(-c3ccc(F)cc3)cs2)CC1)Nc1ccc2c(c1)OCO2 do in these assays?
BAZ2B block: inconclusive; JMJD2A Tudor inh: -26%; PI5P4Ka inh: 23; G9a block: 45µM*; L3MBTL1 inh: -16%; HP1b binding inh: -24%

What do the screens show for `COc1ccc(CNC(=O)CN2C(=O)CC(c3ccc(C)c(C)c3)=Nc3ccccc32)cc1`?
BAZ2B block: -22%; JMJD2A Tudor inh: -21%; G9a block: 1%[59 µM]; HP1b binding inh: 14%

Results for CCOC(=O)c1c(C)[nH]c(C)c1S(=O)(=O)N1CCC(C(=O)N2CCN(c3cc(C)ccc3C)CC2)CC1 ?
BAZ2B block: -36%; JMJD2A Tudor inh: inconclusive; G9a block: -32%[59 µM]; HP1b binding inh: -7%

What do the screens show for `O=C(Cn1ncn2c(cc3cc(F)ccc32)c1=O)NC1CCCCC1`?
BAZ2B block: 3%; JMJD2A Tudor inh: -13%; G9a block: inconclusive; HP1b binding inh: 23%

How did CC(C)CN(C(=O)CCc1ccccc1)c1c(N)n(CC(C)C)c(=O)[nH]c1=O do in these assays?
BAZ2B block: -4%; JMJD2A Tudor inh: -18%; PI5P4Ka inh: 0; G9a block: 25%[59 µM]; L3MBTL1 inh: 11%; HP1b binding inh: 6%

How did CCCCn1cnc2c(c(-c3ccccc3)c(-c3ccccc3)n2Cc2ccco2)c1=N do in these assays?
BAZ2B block: inconclusive; JMJD2A Tudor inh: -17%; PI5P4Ka inh: -5; L3MBTL1 inh: -5%; HP1b binding inh: -8%

How did Cc1ccsc1/C=C/C1=Cc2c(sc(NC(=O)CSc3n[nH]c(N)n3)c2C#N)C(C)(C)C1 do in these assays?
BAZ2B block: inconclusive; JMJD2A Tudor inh: inconclusive; G9a block: 35µM*; HP1b binding inh: -20%

Results for BrC(=C\c1ccccc1)/C=N/N1CCN(Cc2ccccc2)CC1 ?
BAZ2B block: inconclusive; JMJD2A Tudor inh: inconclusive; PI5P4Ka inh: 1; G9a block: 45µM*; L3MBTL1 inh: -15%; HP1b binding inh: inconclusive

Results for COc1ccc(C(C)NC(=O)C2CCCC2)cc1OC (stereo not drawn) ?
BAZ2B block: -10%; JMJD2A Tudor inh: 5%; PI5P4Ka inh: 3; G9a block: 8%; HP1b binding inh: 20%

How did O=C(Nc1cccc2cccnc12)c1cccc([N+](=O)[O-])c1 do in these assays?
BAZ2B block: -32%; JMJD2A Tudor inh: -11%; PI5P4Ka inh: 1; G9a block: 79µM*; HP1b binding inh: 25%

How did Cc1c(O)ccc(-c2n[nH]c(C(=O)O)c2-c2nc3ccccc3s2)c1O do in these assays?
BAZ2B block: inconclusive; JMJD2A Tudor inh: -7%; PI5P4Ka inh: -23; G9a block: 45µM*; L3MBTL1 inh: -6%; HP1b binding inh: 24%

What do the screens show for `C/C=C/C=C\C(=O)Nc1cccc(C2=NOC3(C2)C[C@H](C(N)=O)N(C(=O)CC#N)C3)c1` (stereo partly drawn)?
BAZ2B block: -21%; JMJD2A Tudor inh: inconclusive; PI5P4Ka inh: -13; G9a block: -24%[12.7 µM]; HP1b binding inh: -12%

What do the screens show for `CCOc1cccc(-c2nn(-c3ccccc3)cc2/C=C(/C#N)C(=O)NCCCn2ccnc2)c1`?
BAZ2B block: 35µM*; JMJD2A Tudor inh: inconclusive; PI5P4Ka inh: 1; G9a block: inconclusive; L3MBTL1 inh: inconclusive; HP1b binding inh: inconclusive

Results for Cc1c(-c2nc(-c3ccc4c(c3)OCO4)no2)nnn1-c1cccc(C(F)(F)F)c1 ?
BAZ2B block: 0%; JMJD2A Tudor inh: -1%; G9a block: 4%[59 µM]; HP1b binding inh: 32%

How did CC1=C(C(=O)N2CCN(c3ccc(Cl)cc3)CC2)C2(CCC(C)CC2)OC1=O (stereo not drawn) do in these assays?
BAZ2B block: inconclusive; JMJD2A Tudor inh: -23%; G9a block: -50%[59 µM]; HP1b binding inh: 8%

Results for O=C(CSc1nnc2ccc(-c3ccco3)nn12)Nc1ccccc1F ?
BAZ2B block: inconclusive; JMJD2A Tudor inh: -18%; PI5P4Ka inh: -15; G9a block: 14µM*; L3MBTL1 inh: -1%; HP1b binding inh: 73%

What do the screens show for `CN(C)c1ccc(-c2nn3c(-c4cc(-c5ccccc5)n[nH]4)nnc3s2)cc1`?
JMJD2A Tudor inh: -7%[57.1 µM]; HP1b binding inh: 29%[57 µM]

What do the screens show for `COCCn1c(=O)sc2ccccc2c1=O`?
BAZ2B block: 0%; JMJD2A Tudor inh: 14µM*; PI5P4Ka inh: -30; G9a block: 2%; L3MBTL1 inh: -18%; HP1b binding inh: 3%

Results for Cc1ccnc(NC(c2ccccc2O)c2oc(CO)cc(=O)c2O)c1 (stereo not drawn) ?
BAZ2B block: inconclusive; JMJD2A Tudor inh: -17%; PI5P4Ka inh: -19; G9a block: 0.89µM*; HP1b binding inh: 1%

Results for Cc1ccc(NC(=O)c2c(C)oc3nc(C)nc(N4CCCC4)c23)c(C)c1 ?
BAZ2B block: 1%[57.1 µM]; JMJD2A Tudor inh: -16%; G9a block: -10%[59 µM]; HP1b binding inh: -6%

How did O=C(NCc1ccco1)c1cc(-c2ccccn2)nc2ccccc12 do in these assays?
BAZ2B block: -3%; JMJD2A Tudor inh: -23%; G9a block: 79µM*; L3MBTL1 inh: -2%; HP1b binding inh: 14%

Results for COc1ccccc1N1CCN(C(=O)c2ccc3[nH]c4c(c3c2)CC(C)CC4)CC1 (stereo not drawn) ?
BAZ2B block: 40µM*; JMJD2A Tudor inh: inconclusive; PI5P4Ka inh: 2; G9a block: inconclusive; L3MBTL1 inh: -14%; HP1b binding inh: inconclusive

How did CCOc1ccc2c(c1)C(NC(C)=O)C(=O)N2CCN1CCOCC1 (stereo not drawn) do in these assays?
BAZ2B block: 10µM*; JMJD2A Tudor inh: 14µM*; PI5P4Ka inh: -20; G9a block: 16µM*; HP1b binding inh: 22%

What do the screens show for `COc1cc(/C=C(\C#N)c2nc3ccccc3n2C)cc(OC)c1OC`?
BAZ2B block: 10%; JMJD2A Tudor inh: -18%; G9a block: -6%[59 µM]; HP1b binding inh: 23%

What do the screens show for `Cc1noc(-c2ccc(N3CCCCC3)c([N+](=O)[O-])c2)n1`?
BAZ2B block: 0%; JMJD2A Tudor inh: -2%; G9a block: inconclusive; HP1b binding inh: 46%

How did CCc1ccc(OC(C)c2nnc(SCC(=O)Nc3ncccc3C)n2C)cc1 (stereo not drawn) do in these assays?
BAZ2B block: -26%; JMJD2A Tudor inh: inconclusive; PI5P4Ka inh: 2; G9a block: 11µM*; L3MBTL1 inh: -5%; HP1b binding inh: 19%

How did Cc1cccc(Nc2nc(-c3ccc(O)c(O)c3)cs2)n1 do in these assays?
BAZ2B block: 50µM*; JMJD2A Tudor inh: inconclusive; PI5P4Ka inh: -6; G9a block: 40µM*; L3MBTL1 inh: -8%; HP1b binding inh: inconclusive

What do the screens show for `CN(C)S(=O)(=O)c1ccc2c(c1)N(CC(=O)NCc1ccc(F)cc1)C(=O)CS2`?
BAZ2B block: -19%; JMJD2A Tudor inh: -16%; G9a block: 9%[59 µM]; HP1b binding inh: 65%

What do the screens show for `Cc1csc(Nc2cccc3ccccc23)n1`?
BAZ2B block: 50µM*; JMJD2A Tudor inh: inconclusive; PI5P4Ka inh: -1; G9a block: 45µM*; L3MBTL1 inh: -19%; HP1b binding inh: inconclusive
